Laboratory results taken from PubChem BioAssay AID1211 (NMMLSC, 2008).
The source made the active and inactive calls. The rule behind the calls is not given here.

Molecular target: Estrogen receptor (Homo sapiens) (UniProt P03372)
Experiment: displacement of fluorescent estrogen from ERalpha – cell-based, Cos7 ERalpha-GFP, flow cytometry, primary screen (AID 1211);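 note: 0% = DMSO vehicle wells and 100% = no E2-Alexa633 signal left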
Details: fluorescent ligand competition, stronger effect = higher value

Estrogen receptor (Homo sapiens), sequence (P03372 whole entry, looked up): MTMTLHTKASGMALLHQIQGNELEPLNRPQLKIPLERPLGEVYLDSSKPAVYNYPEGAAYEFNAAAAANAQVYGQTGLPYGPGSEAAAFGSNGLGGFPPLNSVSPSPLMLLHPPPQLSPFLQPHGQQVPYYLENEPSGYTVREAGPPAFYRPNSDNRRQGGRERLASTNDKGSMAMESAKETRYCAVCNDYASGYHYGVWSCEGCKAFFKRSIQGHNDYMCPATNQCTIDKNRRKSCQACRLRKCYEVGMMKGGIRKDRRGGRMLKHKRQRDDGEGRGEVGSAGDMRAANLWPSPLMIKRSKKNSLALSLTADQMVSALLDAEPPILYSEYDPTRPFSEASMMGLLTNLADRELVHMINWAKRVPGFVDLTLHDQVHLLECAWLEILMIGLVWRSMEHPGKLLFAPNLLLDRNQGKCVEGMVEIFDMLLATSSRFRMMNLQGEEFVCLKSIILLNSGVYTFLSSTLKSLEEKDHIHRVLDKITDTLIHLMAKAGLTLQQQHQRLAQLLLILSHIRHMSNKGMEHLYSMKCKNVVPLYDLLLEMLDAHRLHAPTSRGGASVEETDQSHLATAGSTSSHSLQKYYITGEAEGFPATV

| SMILES | inhibition of ligand binding (at 10 µM) | inhibition of ligand binding (binding inhibition, at 0.1 µM) [%] |
| --- | --- | --- |
| CC1Cc2ccccc2N1C(=O)CSc1nnc(-c2ccc(S(=O)(=O)N3CCCC3)cc2)o1 (centres undefined) | 56% (inactive) |  |
| O=C(c1cc2c(s1)CCC2)N1CCN(c2ccccc2)CC1 | 16% (active) | 70 |
| O=C(NNC(=O)c1ccc(SCC2CCCO2)c([N+](=O)[O-])c1)c1ccc(Cl)c([N+](=O)[O-])c1 (centres undefined) | 35% (inactive) | 45 |
| C/C=C/COC(=O)c1[nH]c2c(c1C)C(=O)CC(c1ccco1)C2 (centres undefined) | 29% (inactive) | 27 |
| O=S(=O)(NCc1csc(-c2cccnc2)n1)c1cccs1 | 22% (inactive) | 5 |
| CC1(C)CC(=O)C=C(NC2CC(C)(C)NC(C)(C)C2)C1 | 0% (inactive) |  |
| COc1cc(C=C(c2nc3ccccc3s2)c2nc3ccccc3s2)ccc1O | 31% (inactive) | 35 |
| COc1ccc(NS(=O)(=O)c2ccc3c(c2)[C@H]2C=CC[C@H]2[C@@H](c2cccc(OC)c2OC)N3)cc1 | 0% (inactive) |  |
| Cc1sc2ncnc(SCC(=O)NC(=O)NCc3ccco3)c2c1C | 19% (inactive) |  |
| CCOc1cc2c(cc1OCC)C(C(CC)CC)NCC2 (centres undefined) | 0% (inactive) |  |
| O=C(Oc1ccc2c(c1)OCO2)c1cc2c(s1)CCC2 | 32% (inactive) | 27 |
| CC1CCN(S(=O)(=O)c2ccc(NC(=O)Cc3cccs3)cc2)CC1 | 62% (inactive) | 56 |
| C=C(C)CNC(=S)NNC(=O)CCn1c2cc(Cl)ccc2c2ccc(Cl)cc21 | 60% (inactive) | 15 |
| C=C1c2ccc(OC)cc2NC(=O)N1c1ccccc1 | 4% (inactive) |  |
| Nc1cc2sc(-c3ccc(C(=O)O)cc3)nc2cc1Cl | 24% (inactive) | 49 |
